C8 TRAIL sens: sensitizes caspase-8 expressing cells to TRAIL | inhibition (viability loss, TRAIL sensitization), % at 10 µM | NB7+C8 cells + TRAIL, ATPlite viability luminescence | 1% of 360,000 active;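 active = compounds causing at least 50% loss of cell viability in the single-dose screen, relative to plate controls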
PPC-1+TRAIL kill: kills PPC-1 cancer cells in the presence of TRAIL; 0.41% of 220,000 active; PPC-1 cells + TRAIL, ATPLite viability luminescence; cell killing (% activity), % at 4 µM or 5 µM; AID 1443;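 active = cell killing above 50% in the first pass at 4 µM, then a duplicate retest at 5 µM averaging 50% or more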
SENP7 inh: SENP7 protease inhibition; Q9BQF6; inhibition, % at 5 µM; 1.5% of 330,000 active; recombinant SENP7, Z-RLRGG-aminoluciferin luminescence, 40 min;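 active = inhibition above about 50% at the single test dose, limit read from the data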
SENP8 block-1: inhibitors of human SENP8 protease; Q96LD8; purified SENP8, Z-RLRGG-aminoluciferin cleavage, luminescence; inhibition, % at 10 µM; 1.2% of 330,000 active; AID 2540; in the data active = inhibition above about 50%
Target sequence (Q96LD8 whole entry, looked up): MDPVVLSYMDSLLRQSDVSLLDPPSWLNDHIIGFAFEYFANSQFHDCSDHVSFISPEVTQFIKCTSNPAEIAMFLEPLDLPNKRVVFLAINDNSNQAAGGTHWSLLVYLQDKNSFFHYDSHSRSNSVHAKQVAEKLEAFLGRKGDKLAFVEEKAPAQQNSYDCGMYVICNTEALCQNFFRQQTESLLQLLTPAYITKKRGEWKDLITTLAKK
SENP8 block-2: SENP8 (human) protease inhibition. 0.64% of 360,000 active. Q96LD8. inhibition, % at 20 µM. AID 602440. recombinant SENP8, Nedd8 substrate fluorescence; in the data active = inhibition mostly above about 40%, no sharp cut-off; inactive = mostly below about 27%
SENP6 inh: blocks the human protease SENP6 | inhibition, % at 10 µM | 1.8% of 330,000 active | Recombinant SENP6 catalytic domain, aminoluciferin luminescence;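 active = inhibition above about 50% at the single tested dose, limit read from the data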
SENP8 conf: confirmation of human SENP8 protease inhibitors. Recombinant SENP8, Z-RLRGG-aminoluciferin luminescence, 60 min. AID 488912. 40% of 6,200 active. shares compounds with SENP7 inh. inhibition, % at 12.5 µM;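 active = mean inhibition across replicates above about 50%, limit read from the data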
SENP6 conf: human SENP6 inhibition, confirmed; recombinant SENP6, Z-RLRGG-aminoluciferin luminescence; 58% of 6,200 active; AID 488915; inhibition, % at 12.5 µM; shares compounds with SENP7 inh
SENP7 conf: confirmation of human SENP7 protease inhibitors. shares compounds with SENP7 inh. recombinant SENP7, Z-RLRGG-aminoluciferin luminescence, 40 min. inhibition, % at 12.5 µM. 69% of 6,200 active
Casp3 SENP sel: selectivity test for SENP inhibitors: human caspase-3 inhibition; shares compounds with SENP7 inh; purified caspase-3, Z-DEVD-aminoluciferin luminescence, 60 min; inhibition, % at 12.5 µM; 60% of 6,200 active;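 active = mean inhibition above about 50%, limit read from the data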
Target sequence (P42574 28-227 limits assumed): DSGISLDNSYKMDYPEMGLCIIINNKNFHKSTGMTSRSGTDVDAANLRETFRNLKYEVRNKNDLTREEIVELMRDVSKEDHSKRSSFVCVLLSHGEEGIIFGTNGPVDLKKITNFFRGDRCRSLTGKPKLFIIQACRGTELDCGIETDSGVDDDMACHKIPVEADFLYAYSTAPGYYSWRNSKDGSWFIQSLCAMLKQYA
SENP luc ctr: luminescence interference (SENP counter-screen); shares compounds with SENP7 inh; AID 488919; inhibition, % at 12.5 µM; Pre-incubated SENP8/Z-RLRGG-aminoluciferin, luciferase luminescence interference; 39% of 6,200 active;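 active = mean inhibition above about 50% when retested at one dose, limit read from the data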
Hits are given with their value. Compounds with a hit are over-represented: about 3% of the library has one in this group of screens.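 Rule for the calls, unless noted: active = mean inhibition above about 50% in the one-dose retest (limit read from the data); inactive = the rest.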

Screening Cc1ccc(C(=O)ONc2ccc(N=O)cc2)cc1 returned C8 TRAIL sens inactive, PPC-1+TRAIL kill inactive, SENP7 inh 100, SENP8 block-1 98, SENP8 block-2 inactive, SENP6 inh 96, SENP8 conf inactive, SENP6 conf 101, SENP7 conf 104, Casp3 SENP sel 90 and SENP luc ctr inactive.
For O=C(CSc1nnc(NC(=O)c2c(F)cccc2F)s1)NCC1CCCO1 (stereo not given) the results were C8 TRAIL sens inactive, SENP7 inh inactive, SENP8 block-1 inactive, SENP8 block-2 inactive and SENP6 inh inactive.
Screening O=C(NC1CCCCC1)c1ccc(-c2ccccc2)cc1 returned C8 TRAIL sens inactive, SENP7 inh inactive, SENP8 block-1 inactive, SENP8 block-2 inactive and SENP6 inh inactive.
Screening COc1ccc(C(C)(O)c2nc(-c3cccc(O)c3)cs2)cc1 (stereo not given) returned C8 TRAIL sens inactive and SENP8 block-2 inactive.
Screening COc1ccc2nc(NC(=O)c3cnccn3)sc2c1 returned C8 TRAIL sens 53, PPC-1+TRAIL kill inactive, SENP7 inh 76, SENP8 block-1 inactive, SENP8 block-2 inactive, SENP6 inh inactive, SENP8 conf inactive, SENP6 conf inactive, SENP7 conf 82, Casp3 SENP sel 80 and SENP luc ctr inactive.
For CCCCOc1ccc(-c2nc(-c3cccnc3)no2)cc1 the results were C8 TRAIL sens inactive, PPC-1+TRAIL kill inactive, SENP7 inh 79, SENP8 block-1 64, SENP8 block-2 inactive, SENP6 inh 81, SENP8 conf inactive, SENP6 conf inactive, SENP7 conf inactive, Casp3 SENP sel inactive and SENP luc ctr inactive.
`O=C(O)c1ccc(OCc2ccc(C(=O)O)o2)cc1` gave C8 TRAIL sens inactive, SENP7 inh 92, SENP8 block-1 84, SENP8 block-2 inactive, SENP6 inh 88, SENP8 conf 87, SENP6 conf 88, SENP7 conf 99, Casp3 SENP sel 55 and SENP luc ctr 71.
Screening O=C(Nc1ccccn1)c1ccc2c(c1)OCCO2 returned C8 TRAIL sens 55.6, SENP7 inh 79.6, SENP8 block-1 61.5, SENP8 block-2 inactive, SENP6 inh inactive, SENP8 conf inactive, SENP6 conf 69.7, SENP7 conf 92.0, Casp3 SENP sel 88.9 and SENP luc ctr 71.7.
For COc1ccc(C=NCCCN2CCOCC2)cc1 the results were C8 TRAIL sens inactive, PPC-1+TRAIL kill inactive, SENP7 inh inactive, SENP8 block-1 inactive, SENP8 block-2 inactive and SENP6 inh inactive.
O=C(Nc1ccc(N2CCCCC2)cc1)c1cncc(Br)c1 was read as C8 TRAIL sens inactive, PPC-1+TRAIL kill inactive, SENP7 inh 52, SENP8 block-1 inactive, SENP8 block-2 inactive, SENP6 inh inactive, SENP8 conf inactive, SENP6 conf inactive, SENP7 conf 62, Casp3 SENP sel 68 and SENP luc ctr inactive.
`COc1ccc(-n2cc3ccc([N+](=O)[O-])cc3n2)cc1` gave C8 TRAIL sens inactive, SENP7 inh 86.9, SENP8 block-1 78.3, SENP8 block-2 inactive, SENP6 inh 78.0, SENP8 conf inactive, SENP6 conf 50.7, SENP7 conf 71.6, Casp3 SENP sel 59.4 and SENP luc ctr inactive.
COc1ccc(Cn2c(/C=C/c3ccccc3)nc3ccccc32)cc1 was read as C8 TRAIL sens inactive, PPC-1+TRAIL kill inactive, SENP7 inh 88.5, SENP8 block-1 80.9, SENP8 block-2 inactive, SENP6 inh 89.5, SENP8 conf 90.3, SENP6 conf 91.3, SENP7 conf 98.9, Casp3 SENP sel 71.2 and SENP luc ctr inactive.

Screens: PubChem BioAssay, Sanford-Burnham Center for Chemical Genomics
